We go through 17 compounds from PubChem BioAssay (NCATS).

Records with an inconclusive call do not appear. A call without a number means that no potency is given here. Activity calls are given as the source filed them. Calls come from the whole dose curve; as a rule, active = well fitted cell-killing curve with a large enough effect; inconclusive = small, poorly fitted or top-dose-only effect, or effect the other way; inactive = flat fitted curve, though single readings scatter.
Potency is the fitted concentration of half-maximal effect.

This experiment relates to Es-2. The experiment is described as follows: Primary qHTS to identify gynecologic anti-cancer compounds using libraries of approved drugs and bioactive compounds (AID 1345084). Note: nearly all actives have a fitted effect of over 55% in size. As to conditions: Gynecologic cancer cell panel viability, ATPlite luminescence, 48 h; series mostly up to 57.5 µM. In a few lines: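 ATP-based viability (ATPlite), 1,000 cells/well, 16 h pre-incubation, 48 h compound at 37 C, 5% CO2, 15 min RT before read.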
A general note: qHTS replaces the single test concentration by a dilution series.
Regarding `CCN[C@H]1C[C@H](C)S(=O)(=O)c2sc(S(N)(=O)=O)cc21`, the Potency result is “inactive”. To `CNC(=O)c1cc(Oc2ccc(NC(=O)Nc3ccc(Cl)c(C(F)(F)F)c3)cc2)ccn1` belongs “inactive”; to `COC(=O)Nc1nc2ccc(Sc3ccccc3)cc2[nH]1`, 2.82 µM (active); to `CCn1cc(C(=O)O)c(=O)c2cc(F)c(N3CCNCC3)cc21`, “inactive”.

`NC(=O)c1cccnc1`: the Potency result is “inactive”. To `O=C(N[C@H](CO)[C@H](O)c1ccc([N+](=O)[O-])cc1)C(Cl)Cl` belongs “inactive”; to `COc1cc2ncnc(Nc3cccc(Cl)c3)c2cc1OC`, “inactive”. In the case of `Oc1c(Cl)cc(Cl)c2cccnc12` it was 20 µM (active); in that of `CC(C)C[C@H](NC(=O)[C@H](CCc1ccccc1)NC(=O)CN1CCOCC1)C(=O)N[C@@H](Cc1ccccc1)C(=O)N[C@@H](CC(C)C)C(=O)[C@@]1(C)CO1`, 0.316 µM (active). Consider `Clc1ccccc1CN1CCc2sccc2C1`, for which the Potency entry was “inactive”. To `CCC(=O)O[C@]1(C(=O)SCF)[C@H](C)C[C@H]2[C@@H]3C[C@H](F)C4=CC(=O)C=C[C@]4(C)[C@@]3(F)[C@@H](O)C[C@@]21C` belongs “inactive”. Consider `N=C(N)c1ccc(OCCCCCOc2ccc(C(=N)N)cc2)cc1`, for which the Potency entry is “inactive”. In the case of `Cc1cc(NS(=O)(=O)c2ccc(N)cc2)no1` it was “inactive”; in that of `COC(=O)Nc1nc2ccc(S(=O)c3ccccc3)cc2[nH]1` (configuration not stated), 3.55 µM (active); in that of `Cc1noc(NS(=O)(=O)c2ccc(N)cc2)c1C`, “inactive”. As for `Nc1nc(=S)c2[nH]cnc2[nH]1`, the Potency is 7.08 µM (active).

On to `CC(C)(C)C(=O)OCOP(=O)(COCCn1cnc2c(N)ncnc21)OCOC(=O)C(C)(C)C`, for which the Potency is 7.08 µM (active).
